Screening results: PubChem, Broad Institute
This is a sample that favours compounds with a hit; in the whole collection about 7.4% have one here.
Hedgehog inh: Sonic Hedgehog pathway inhibition; AID 2313; inhibition, % (test concentration not listed); Shh-LIGHT2 Gli-luciferase reporter, 30 h; 2.1% of 22,000 active;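 active = mean inhibition across valid replicates above about 65%, limit read from the data; inconclusive = mean under the limit, yet half or more replicates past it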;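 also: pathway switched on by Shh-conditioned medium diluted 1 in 25 in low serum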
MITF inh: blocks MITF activity. TRPM1 promoter luciferase, luminescence, 24 h. AID 2240. inhibition, % (test concentration not listed). 0.28% of 37,000 active; in the data active = inhibition above about 85%; inconclusive = no clear call, values can overlap the other calls; inactive = below about 68%;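 also: human melanocyte line stably carrying TRPM1 promoter luciferase reporter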
PD-1 reverse act: activators reversing PD-1 mediated T-cell inhibition. primary human CD4 T cells, PD-L1 beads, CellTiter-Glo 96 h. activation, % (test concentration not listed). 29,000 tested, under 10 active. AID 2316; call rule not given here
YB-1 expression: YB-1 expression inhibition; AID 434959; delta delta Cp (YB-1 minus CDIP) (concentration not given with the values); U2OS, qRT-PCR YB-1 vs CDIP delta delta Cp, 16 h; active compounds read high; zero = DMSO, each unit about twofold; 0.37% of 30,000 active;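 active = delta delta Cp rounded down to an integer at or above 3, about 3 SD of DMSO wells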;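 also: higher means less YB-1 transcript or more CDIP transcript relative to DMSO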
NOMO-1 viab: STK33 inhibitor candidate reducing NOMO-1 cell viability; 7.5% of 37,000 active; NOMO-1 AML viability, CellTiter-Glo luminescence, 72 h; AID 2330; inhibition, % (no concentration beside the values); in the data active = inhibition above about 80%; inconclusive = no clear call, values can overlap the other calls
Hits are given with their value; - = inactive; ? = inconclusive; . = not tested or not shown.

SMILES	Hedgehog inh	MITF inh	PD-1 reverse act	YB-1 expression	NOMO-1 viab
CCN(CC)C(=S)NC(=S)c1ccc(C)cc1	-	-	-	-	122
C[C@H]1CN([C@@H](C)CO)C(=O)c2cccc(NC(=O)C3CC3)c2O[C@@H]1CN(C)S(=O)(=O)c1ccc(Cl)cc1	-	-	-	-	-
CC(=O)c1c(C)oc2ccc(N(C(=O)c3ccc(C)cc3)S(=O)(=O)c3cccc4cccnc34)cc12	.	-	.	.	-
N#Cc1cnc(SCC(=O)NC(=O)Nc2ccccc2)nc1N	-	-	-	-	-
C[C@H](CO)N1C[C@H](C)[C@H](CN(C)C(=O)NC2CCCCC2)Oc2c(NS(=O)(=O)c3cccs3)cccc2C1=O	67.8	-	-	-	-
COc1ccc(S(=O)(=O)Nc2ccc3c(c2)CC(=O)N([C@H](C)CO)C[C@H](C)[C@H](CN(C)Cc2ccc(C(=O)Nc4ccccc4N)cc2)O3)cc1	.	-	-	-	140
CCOC(=O)c1cnc2c(C)c(C)ccc2c1NCCN(C)C	.	-	-	.	-
COc1cc2c(cc1OC)C(=O)CC(C)(C)O2	-	-	-	-	-
COc1cccc(C(=O)c2sc3nsc(SCc4ccccc4)c3c2N)c1	-	-	-	-	-
Cc1nc2ccc(F)cc2c2c1CCN2c1ccc(Cl)cc1	.	-	-	-	107
Cc1ccc(S(=O)(=O)N(C)C[C@@H]2Oc3c(NC(=O)Nc4ccc5c(c4)OCO5)cccc3C(=O)N([C@H](C)CO)C[C@@H]2C)cc1	115	-	.	-	-
Cc1ccc(NC(=O)CN(c2cc(Cl)c(Cl)cc2Cl)S(C)(=O)=O)cc1Cl	.	-	-	.	84
CC(=O)Oc1ccc(C(=O)Nc2ccc(S(=O)(=O)Nc3nccs3)cc2)cc1	.	-	.	.	-
CC(=O)N(c1ccc2oc3c(c2c1)CCCC3)S(=O)(=O)c1cccc2cccnc12	.	-	-	.	-
COc1cc([C@@H]2c3cc4c(cc3[C@H](O)[C@H]3COC(=O)[C@@H]23)OCO4)cc(OC)c1OC	75	-	.	-	108
C[C@H]1CN([C@@H](C)CO)C(=O)c2cccc(NC(=O)Nc3ccccc3)c2O[C@@H]1CN(C)Cc1ccc(C(F)(F)F)cc1	-	-	-	-	104
C[C@@H]1CN([C@H](C)CO)C(=O)c2cc(NC(=O)Cc3ccccc3)ccc2O[C@H]1CN(C)Cc1ccncc1	.	-	-	-	-
C[C@H](CO)N1C[C@H](C)[C@@H](CN(C)C(=O)Nc2ccc(C(F)(F)F)cc2)Oc2ccc(NC(=O)Nc3ccc(C(F)(F)F)cc3)cc2C1=O	-	-	-	-	104
O=S(=O)(CCSc1nc2ccccc2o1)c1nc2ccccc2s1	.	-	-	.	127
CCC1c2[nH]c3ccccc3c2CCN1C(=O)c1ccc(Cl)cc1 (configuration not stated)	-	-	-	-	84
CCOC(=O)Nc1cc(=O)c2ccccc2o1	-	-	-	-	119
CC(C)S(=O)(=O)c1csc(NC(=O)N2CCCCC2)c1Cl	-	-	-	-	-
COc1cc(Cc2nccc3cc(OC)c(OC)cc23)c(NC(=O)c2cccs2)cc1OC	.	-	.	.	-
Cc1cc(N(CC(=O)Nc2cccc(C(F)(F)F)c2)S(C)(=O)=O)ccc1Br	.	-	-	.	-
COc1ccc2nc(Nc3nc(CSc4ccc(Cl)cc4)cc(=O)[nH]3)nc(C)c2c1	.	-	.	.	84
SMILES	Hedgehog inh	MITF inh	PD-1 reverse act	YB-1 expression	NOMO-1 viab
COC(=O)c1c(NC(=O)CCN2C(=O)c3ccccc3C2=O)sc(C)c1-c1ccccc1	.	-	-	.	-
CCc1ccc(N2C(N)=C(C#N)C(c3cccc(Cl)c3)c3c(C)noc32)cc1 (configuration not stated)	-	-	-	-	-
C[C@H]1CN([C@@H](C)CO)C(=O)c2cccc(NS(=O)(=O)c3ccc(Cl)cc3)c2O[C@H]1CN(C)Cc1ccc(-c2ccccc2)cc1	-	-	-	-	84
COc1ccc(NC(=O)Nc2cccc3c2O[C@H](CN(C)Cc2ccc(C(F)(F)F)cc2)[C@H](C)CN([C@H](C)CO)C3=O)cc1	-	-	-	-	-
Cc1ccc(C(=O)CSc2nnc(-c3cc(C(C)(C)C)nn3Cc3cccc(C)c3)o2)cc1	-	-	-	-	-
CCn1c2ccccc2c2cc(CNCCc3ccc(Cl)cc3)ccc21	-	-	-	-	113
CCCCOc1cc(C(=O)NCCN(CC)CC)c2ccccc2n1	-	-	.	-	-
C[C@@H]1CN([C@@H](C)CO)C(=O)c2cccc(NC(=O)Nc3ccccc3)c2O[C@H]1CN(C)Cc1ccc(C(F)(F)F)cc1	74	-	-	-	88
COc1ccc(S(=O)(=O)Nc2ccc3c(c2)C(=O)N([C@H](C)CO)C[C@@H](C)[C@H](CN(C)Cc2ccc(C(=O)Nc4ccccc4N)cc2)O3)cc1	.	-	-	-	-
COc1ccc(CN(C)C[C@H]2Oc3ccc(NC(=O)Nc4ccccc4)cc3C(=O)N([C@H](C)CO)C[C@H]2C)cc1	-	-	.	-	-
O=C(CSc1nc(-c2ccccc2)cs1)Nc1ccccc1C(F)(F)F	.	-	-	.	-
COc1cc(C)c2c(=O)c3c(O)cc(O)cc3oc2c1	-	-	-	-	-
Cc1ccc2cc3c(nc2c1)N(c1ccc(C(=O)NCc2ccco2)cc1)CC3	-	-	-	-	116
Cc1cccc(NC(=O)c2ccccc2NC(=O)COc2cccc([N+](=O)[O-])c2)c1C	.	-	-	.	105
O=C(CSC1CC(=O)N(c2ccccc2)C1=O)Nc1cccc(Br)c1 (configuration not stated)	.	-	.	.	-
Cc1ccc(S(=O)(=O)N(C)C[C@@H]2Oc3c(NC(=O)Nc4ccc(C(F)(F)F)cc4)cccc3C(=O)N([C@@H](C)CO)C[C@@H]2C)cc1	93	-	-	-	-
Cc1ccc(S(=O)(=O)Nc2ccc3c(c2)CC(=O)N([C@@H](C)CO)C[C@H](C)[C@H](CN(C)Cc2ccc(Oc4ccccc4)cc2)O3)cc1	-	-	-	-	120
COc1cc2c(c(OC)c1OC)C[C@H]1COC(=O)[C@@H]1Cc1c-2cc(OC)c(OC)c1OC	67	.	.	-	.
CC1(C)C=Cc2c(c3occc3c3oc(-c4ccccc4)cc(=O)c23)O1	-	-	-	-	95
COc1ccc(S(=O)(=O)N(CC(=O)O)c2ccc(Cl)cc2)cc1	.	-	.	.	-
C[C@]12CCC3c4ccc(O)cc4CCC3C1CC[C@@H]2O (some centres not stated)	74	-	.	-	-
Cc1ccc(C)c(OC(=O)CS(=O)c2ccccc2[N+](=O)[O-])c1 (configuration not stated)	.	-	-	.	120
O=S(=O)(c1ccc(Cl)c(Cl)c1)N1CCN(Cc2ccc(OCCO)cc2)CC1	.	.	.	-	.
